In assay [1] the target is mouse Estrogen Receptor alpha (Era), Esr1 (gene 13982) (UniProt P19785). The assay can be described thus: NVS_NR_mERa: NovaScreen (NVS) Nuclear Receptor Binding Assay for mouse Estrogen Receptor alpha (Era) (AID 2283378).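 Further: hit means loss of bound radioligand signal relative to DMSO.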 The method in brief:
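Measurements come from scintillation counting after filtration, taken 18 hours after chemicals were added to a cell-free mouse Era preparation with radioligand. Screening was duplicate at 25 uM, with concurrent positive and negative controls and confirmatory concentration series for actives.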

For assay [2], the target named is rat Gamma-Aminobutyric Acid Type A Receptor BDZ, alpha 6 site (GABARa6), Gabra6 (gene 29708) (UniProt P30191). The experiment in a line: NVS_LGIC_rGABARa6: NovaScreen (NVS) Ligand-Gated Ion Channel Assay for rat Gamma-Aminobutyric Acid Type A Receptor BDZ, alpha 6 site (GABARa6) (AID 2283339). The method in brief:
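Actives from a 25 uM duplicate screen were retested in concentration series (max 50 uM). Specific radioligand displacement from rat cerebellar membranes was counted by filter-based scintillation at 1 h; DMSO served as baseline.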

The target in assay [3] is rat CYP2C11, Cyp2c11 (gene 29277) (UniProt P08683). The assay can be described thus: NVS_ADME_rCYP2C11: NovaScreen (NVS) CYP450-related Enzyme Activity (ADME) Assay for rat CYP2C11 (AID 2283118). The method, boiled down:
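Screened first at 10 uM in duplicate, hits followed by concentration-response. Recombinant rat enzyme activity monitored by fluorescence 0.33 h post-dosing, normalised to acetonitrile negative control.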

In assay [4] the target is rat CYP2C13, Cyp2c13 (gene 171521) (UniProt P20814). The assay can be described thus: NVS_ADME_rCYP2C13: NovaScreen (NVS) CYP450-related Enzyme Activity (ADME) Assay for rat CYP2C13 (AID 2283121). The method in brief:
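Inhibition is read as decreased fluorescent product formation, referenced to acetonitrile vehicle. Cell-free recombinant rat Cyp2c13 reaction ran 0.75 hour; compounds first at 10 uM in duplicate, then concentration series for actives.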

For assay [5], the target named is Glucocorticoid receptor (Homo sapiens) (UniProt P04150). The experiment in a line: NVS_NR_hGR: NovaScreen (NVS) Nuclear Receptor Binding Assay for human Glucocorticoid Receptor (GR) (AID 2283363).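 Further: activity is loss of specific radioligand binding signal relative to DMSO.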 The method, boiled down: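 Single-readout cell-free binding: radioligand plus extracted receptor, 16-hour dosing, filter radiodetection; 25 uM duplicate primary, concentration series secondary.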

A short description of assay [6]: CCTE_Shafer_MEA_acute_AB: CCTE's Alamar Blue Assay for Cytotoxicity in the Neural Acute Assay, Shafer Lab (AID 2284069).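 Further: active compounds lower the viability signal compared with DMSO wells.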 The method in brief: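 Read-out: resazurin fluorescence (ex 544, em 590 nm) after CTB reagent at 1:6 dilution in fresh media. Cells: primary rat cortical neuron networks, DIV 13 or 15, chemically exposed on MEA plates; DMSO as negative control/baseline.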

Assay [7] in a line: STM_H9_OrnithineISnorm_perc: Stemina devTOX quickPredict H9 human embryonic stem cell (hESC)-based Assay for Ornithine (ORN) Metabolite Biomarker, Normalized (AID 2283712; active means hit-call score of the fitted dose curve at least 0.9, where 1 is the maximum; inactive means score below 0.9;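 further: ornithine released into spent medium during last day measured by mass spectrometry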). The method, boiled down: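 Metabolite endpoint from spent media of pluripotent H9 cells treated 72 h with daily re-feeding; ornithine measured by UPLC-HRMS against its 13C spike-in and referenced to the median 0.1% DMSO vehicle response.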

A short description of assay [8]: CCTE_Mundy_HCI_hNP1_Pro_ResponderAvgInten: CCTE's Proliferation Assay in human neuroprogenitor cells, Mundy Lab (AID 2284224).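 Further: human neural progenitor cells hNP1 derived from WA09 embryonic stem cells.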 The method in brief: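 Human neuroprogenitors (hNP1, WA09 lineage) receive test chemical after 40 to 44 hours of attachment. A four-hour BrdU pulse begins twenty hours later, followed by fixation and high content imaging; signal is referenced to DMSO controls.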

Assay [9] can be described thus: CCTE_Mundy_HCI_hNP1_Casp3_7: CCTE's Caspase-Glo 3/7 Assay in human neuroprogenitor cells for Apoptosis, Mundy Lab (AID 2284240; active means hit-call score of the fitted dose curve at least 0.9, where 1 is the maximum; inactive means score below 0.9). The method, boiled down: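 Neuroepithelial-lineage stem cells from WA09 embryonic cells were treated with chemicals after 40–44 h of culture. Twenty-four hours later, caspase-3/7 activation was detected luminescently after a 30 min room-temperature reagent step, with DMSO as baseline.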

For assay [10], the target named is human Tyrosine Protein Kinase Receptor Tie-2 (Tie2), TEK (gene 7010) (UniProt Q02763). The assay can be described thus: NVS_ENZ_hTie2: NovaScreen (NVS) Enzymatic Assay for human Tyrosine Protein Kinase Receptor Tie-2 (Tie2) (AID 2283225). The method in brief: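 Substrate and product were separated by mobility shift and detected by fluorescence after a 1-hour reaction with recombinant Tie2. Chemicals passing a 25 uM single-point screen were titrated to a maximum of 50 uM. Results were normalized to DMSO baseline.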

Assay [11] has as its target human Vascular Endothelial Growth Factor Receptor 3 (VEGFR3), FLT4 (gene 2324) (UniProt P35916). The experiment in a line: NVS_ENZ_hVEGFR3: NovaScreen (NVS) Enzymatic Assay for human Vascular Endothelial Growth Factor Receptor 3 (VEGFR3) (AID 2283229). The method in brief: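 Chemicals first run in duplicate at 25 uM, with actives re-tested in concentration series to a top of 50 uM. Recombinant VEGFR3 activity measured after 1 h via fluorescence with mobility-shift product separation; inhibition fitted relative to DMSO.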

Read-out in assay [12]: Nuclear factor NF-kappa-B p105 subunit (Homo sapiens) (UniProt P19838)
The experiment in a line: LTEA_HepaRG_NFKB1: Life Technologies and Expression Analysis (LTEA) Assay for Nuclear Factor Kappa B Subunit 1 (NFKB1) using HepaRG (AID 2283521; active means hit-call score of the fitted dose curve at least 0.9, where 1 is the maximum; inactive means score below 0.9;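 further: TaqMan qRT-PCR transcript normalised to ACTB GAPDH and POLR2A housekeeping genes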). The following applies: mRNA level, 48 h; actives raise or lower the signal. The method in brief: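 Differentiated human HepaRG cells were exposed for 48 h in serum-free induction medium to eight concentrations (top 100 uM, half-log steps, 0.5% DMSO), in duplicate. NFKB1 mRNA was measured by TaqMan qRT-PCR, normalized to ACTB/GAPDH/POLR2A, and fitted bidirectionally against DMSO.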

The target in assay [13] is Estrogen receptor (Homo sapiens) + Estrogen receptor beta (Homo sapiens) (UniProt P03372+Q92731). The experiment in a line: OT_ER_ERaERb_0480: Odyssey Thera (OT) 8-hour HEK293T Protein-Complementation Assay for Estrogen Receptor-alpha/-beta Heterodimer (AID 2283352). The method in brief: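 Human HEK293T cells were treated for 8 hours and receptor heterodimerisation was detected through reconstitution of a fluorescent reporter split between ER-alpha and ER-beta ligand-binding domains. Activity was analysed as gain of signal against DMSO.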

Another assay has as its target PGR (gene 5241) (UniProt P06401). The assay can be described thus: TOX21_PR_BLA_Followup_Antagonist_ratio: Tox21 HEK293 Progesterone Receptor (PR) Antagonism Beta-lactamase Follow-Up Assay, Ratio (AID 2283934).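 Further: PR-UAS-bla HEK293T cells stimulated with 1 nM R5020 agonist for 16 hr.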 The method in brief: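 Measured in PR-UAS-bla HEK293T cells co-treated with compound and 1 nM promegestone for 16 hr; beta-lactamase ratio read after 2 h FRET substrate loading, with parallel CellTiter-Glo cytotoxicity.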

A short description of assay [14]: TOX21_PR_BLA_Followup_Antagonist_viability: Viability Assessment in the Tox21 HEK293 Progesterone Receptor (PR) Antagonism Beta-lactamase Follow-Up Assay (AID 2283936).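 Further: cells exposed to compound with R5020 agonist for 16 h; hits lower the luminescence signal meaning cytotoxicity.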 The method in brief: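 PR-UAS-bla HEK293T cells in medium with 2% charcoal-stripped FBS were treated with compounds plus R5020 for 16 hr at 37C. After the beta-lactamase read, CellTiter-Glo was added to the same wells and luminescence read after 30 min at room temperature.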

Assay [15] in a line: TOX21_PR_LUC_Followup_Antagonist_viability: Viability Assessment in the Tox21 HEK293 Progesterone Receptor (PR) Antagonism Luciferase Follow-Up Assay (AID 2283940). The method, boiled down: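 Loss of CellTiter-Glo ATP signal indicates cytotoxicity in HEK293-PR-A-luc cells grown in 10% charcoal-stripped FBS medium, seeded 3,000 per well and incubated 16 h with compound at 37C.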

Assay [16] can be described thus: TOX21_PR_LUC_Followup_Agonist_viability: Viability Assessment in the Tox21 HEK293 Progesterone Receptor (PR) Agonism Luciferase Follow-Up Assay (AID 2283941).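 Further: loss of signal means cytotoxicity so actives lower viability.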 The method, boiled down:
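Seeding: HEK293-PR-A-luc, 3,000 cells/well, 5 h at 37C. Treatment: compound in DMSO, 16 h, 37C. Read: CellTiter-Glo ATP luminescence, signal loss taken as lower viability.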

The next assay deals with IYD (gene 389434). The experiment in a line: CCTE_GLTED_hIYD: CCTE's human Iodotyrosine Deiodinase (xIYD) Inhibition Assay, Great Lakes Toxicology and Ecology Division (GLTED) Lab (AID 2284317).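 Further: cell-free human IYD enzyme made in baculovirus insect cells; iodide freed from monoiodotyrosine measured by cerium arsenite color change at 420 nm.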 The method in brief:
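Iodide liberated from monoiodotyrosine by baculovirus-expressed human IYD over 3 h was determined colorimetrically (Sandell-Kolthoff, 420 nm) after Dowex separation; inhibition is loss of signal versus DMSO.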

A short description of assay [17]: NVS_IC_rCaBTZCHL: NovaScreen (NVS) Ion Channel Assay for Calcium Channel, Type L, Benzothiazepine Site (CaBTZCHL) (AID 2283337). The method in brief:
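Benzothiazepine-site binding was assessed in a tissue-derived, cell-free rat cortical membrane system. After 1.5 h exposure, radioactivity retained on filters was quantified by scintillation; positive and negative controls accompanied every plate.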

The target in assay [18] is human Dual Specificity Protein Phosphatase 3 (DUSP3), DUSP3 (gene 1845) (UniProt P51452). The assay can be described thus: NVS_ENZ_hDUSP3: NovaScreen (NVS) Enzymatic Assay for human Dual Specificity Protein Phosphatase 3 (DUSP3) (AID 2283152). The method in brief: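 Cell-free fluorescence-intensity enzyme activity assay with recombinant protein and substrate; loss of signal fitted relative to DMSO baseline. Primary screen in duplicate at 25 uM, actives then run in concentration series; measured 0 h after dosing.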

The values below come from PubChem BioAssay (EPA / NIEHS).

Results filed as inconclusive are left out. Activity calls are given as the source filed them. How the source made its calls, unless noted: active means hit-call score of the fitted dose curve at least 0.9, where 1 is the maximum; inconclusive means response in the unintended direction; inactive means score below 0.9.

For orientation: AC50 means the midpoint of the concentration-response curve, whichever way the signal moves.

human Vascular Endothelial Growth Factor Receptor 3 (VEGFR3), FLT4 (gene 2324), sequence (P35916 whole entry, looked up): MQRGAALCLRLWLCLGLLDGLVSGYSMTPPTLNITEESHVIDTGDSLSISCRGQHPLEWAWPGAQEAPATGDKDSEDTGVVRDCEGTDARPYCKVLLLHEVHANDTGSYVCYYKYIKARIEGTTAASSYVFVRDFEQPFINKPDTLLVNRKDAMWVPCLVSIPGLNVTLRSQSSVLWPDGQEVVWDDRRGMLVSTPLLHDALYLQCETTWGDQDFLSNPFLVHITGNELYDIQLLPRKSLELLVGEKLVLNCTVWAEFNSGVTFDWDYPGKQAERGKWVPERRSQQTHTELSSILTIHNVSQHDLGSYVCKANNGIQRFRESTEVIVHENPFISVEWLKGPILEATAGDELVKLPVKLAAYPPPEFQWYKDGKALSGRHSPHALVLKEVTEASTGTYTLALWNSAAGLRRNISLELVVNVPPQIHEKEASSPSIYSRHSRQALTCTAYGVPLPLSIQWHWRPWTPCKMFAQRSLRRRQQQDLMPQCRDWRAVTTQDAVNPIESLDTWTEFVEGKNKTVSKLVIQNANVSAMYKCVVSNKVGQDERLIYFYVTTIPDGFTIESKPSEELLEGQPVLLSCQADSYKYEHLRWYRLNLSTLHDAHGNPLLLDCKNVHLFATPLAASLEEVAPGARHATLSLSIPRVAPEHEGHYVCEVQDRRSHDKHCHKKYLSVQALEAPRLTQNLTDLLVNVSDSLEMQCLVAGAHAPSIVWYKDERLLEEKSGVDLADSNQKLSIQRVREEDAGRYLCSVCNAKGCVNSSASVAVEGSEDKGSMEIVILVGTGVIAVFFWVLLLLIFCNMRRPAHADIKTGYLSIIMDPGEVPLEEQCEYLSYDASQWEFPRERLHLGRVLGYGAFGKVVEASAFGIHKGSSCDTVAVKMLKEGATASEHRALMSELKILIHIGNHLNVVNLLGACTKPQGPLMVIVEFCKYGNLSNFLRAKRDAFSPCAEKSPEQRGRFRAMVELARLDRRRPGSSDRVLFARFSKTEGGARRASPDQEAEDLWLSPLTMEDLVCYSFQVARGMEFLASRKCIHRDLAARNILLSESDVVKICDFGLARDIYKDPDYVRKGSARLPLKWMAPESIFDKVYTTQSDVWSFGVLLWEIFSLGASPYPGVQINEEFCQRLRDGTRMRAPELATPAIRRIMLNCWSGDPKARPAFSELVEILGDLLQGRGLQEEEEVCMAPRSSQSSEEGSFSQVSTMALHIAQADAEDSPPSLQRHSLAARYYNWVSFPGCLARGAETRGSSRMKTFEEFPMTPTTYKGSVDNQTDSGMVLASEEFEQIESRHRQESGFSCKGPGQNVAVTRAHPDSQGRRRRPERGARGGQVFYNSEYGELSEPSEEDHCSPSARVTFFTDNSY
human Tyrosine Protein Kinase Receptor Tie-2 (Tie2), TEK (gene 7010), sequence (Q02763 whole entry, looked up): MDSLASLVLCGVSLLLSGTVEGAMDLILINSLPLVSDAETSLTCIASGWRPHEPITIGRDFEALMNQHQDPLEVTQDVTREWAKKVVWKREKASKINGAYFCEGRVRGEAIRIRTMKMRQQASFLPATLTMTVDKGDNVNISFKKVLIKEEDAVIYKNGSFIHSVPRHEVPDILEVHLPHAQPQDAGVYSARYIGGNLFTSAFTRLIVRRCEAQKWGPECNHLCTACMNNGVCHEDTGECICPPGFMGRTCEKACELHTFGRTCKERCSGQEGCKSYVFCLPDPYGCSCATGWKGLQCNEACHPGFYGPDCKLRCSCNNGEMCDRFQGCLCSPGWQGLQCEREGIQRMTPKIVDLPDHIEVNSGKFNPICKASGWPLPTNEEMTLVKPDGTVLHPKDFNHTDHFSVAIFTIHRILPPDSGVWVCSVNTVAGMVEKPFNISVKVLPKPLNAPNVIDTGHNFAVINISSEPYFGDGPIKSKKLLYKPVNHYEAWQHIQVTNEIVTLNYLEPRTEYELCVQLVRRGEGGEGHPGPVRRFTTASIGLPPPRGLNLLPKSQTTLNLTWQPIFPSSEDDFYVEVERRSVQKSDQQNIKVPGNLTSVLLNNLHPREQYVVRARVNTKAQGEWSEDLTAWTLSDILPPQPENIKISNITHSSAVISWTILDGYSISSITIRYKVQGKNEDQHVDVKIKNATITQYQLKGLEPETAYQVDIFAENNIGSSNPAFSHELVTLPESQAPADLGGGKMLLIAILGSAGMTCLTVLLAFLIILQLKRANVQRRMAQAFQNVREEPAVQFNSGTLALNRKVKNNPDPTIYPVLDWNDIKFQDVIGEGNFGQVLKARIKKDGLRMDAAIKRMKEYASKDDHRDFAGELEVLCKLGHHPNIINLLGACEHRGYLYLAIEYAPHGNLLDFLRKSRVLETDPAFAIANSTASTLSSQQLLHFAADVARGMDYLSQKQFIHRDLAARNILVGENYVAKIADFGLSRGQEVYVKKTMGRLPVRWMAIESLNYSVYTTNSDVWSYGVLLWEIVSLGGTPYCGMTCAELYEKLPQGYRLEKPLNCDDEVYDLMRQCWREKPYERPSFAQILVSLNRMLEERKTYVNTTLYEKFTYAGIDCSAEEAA
human Dual Specificity Protein Phosphatase 3 (DUSP3), DUSP3 (gene 1845), sequence (P51452 whole entry, looked up): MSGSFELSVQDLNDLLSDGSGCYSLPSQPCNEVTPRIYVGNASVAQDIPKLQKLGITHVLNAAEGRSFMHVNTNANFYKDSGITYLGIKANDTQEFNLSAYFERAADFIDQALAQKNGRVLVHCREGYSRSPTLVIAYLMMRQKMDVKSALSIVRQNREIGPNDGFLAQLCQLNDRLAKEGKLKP
PGR (gene 5241), sequence (P06401 whole entry, looked up): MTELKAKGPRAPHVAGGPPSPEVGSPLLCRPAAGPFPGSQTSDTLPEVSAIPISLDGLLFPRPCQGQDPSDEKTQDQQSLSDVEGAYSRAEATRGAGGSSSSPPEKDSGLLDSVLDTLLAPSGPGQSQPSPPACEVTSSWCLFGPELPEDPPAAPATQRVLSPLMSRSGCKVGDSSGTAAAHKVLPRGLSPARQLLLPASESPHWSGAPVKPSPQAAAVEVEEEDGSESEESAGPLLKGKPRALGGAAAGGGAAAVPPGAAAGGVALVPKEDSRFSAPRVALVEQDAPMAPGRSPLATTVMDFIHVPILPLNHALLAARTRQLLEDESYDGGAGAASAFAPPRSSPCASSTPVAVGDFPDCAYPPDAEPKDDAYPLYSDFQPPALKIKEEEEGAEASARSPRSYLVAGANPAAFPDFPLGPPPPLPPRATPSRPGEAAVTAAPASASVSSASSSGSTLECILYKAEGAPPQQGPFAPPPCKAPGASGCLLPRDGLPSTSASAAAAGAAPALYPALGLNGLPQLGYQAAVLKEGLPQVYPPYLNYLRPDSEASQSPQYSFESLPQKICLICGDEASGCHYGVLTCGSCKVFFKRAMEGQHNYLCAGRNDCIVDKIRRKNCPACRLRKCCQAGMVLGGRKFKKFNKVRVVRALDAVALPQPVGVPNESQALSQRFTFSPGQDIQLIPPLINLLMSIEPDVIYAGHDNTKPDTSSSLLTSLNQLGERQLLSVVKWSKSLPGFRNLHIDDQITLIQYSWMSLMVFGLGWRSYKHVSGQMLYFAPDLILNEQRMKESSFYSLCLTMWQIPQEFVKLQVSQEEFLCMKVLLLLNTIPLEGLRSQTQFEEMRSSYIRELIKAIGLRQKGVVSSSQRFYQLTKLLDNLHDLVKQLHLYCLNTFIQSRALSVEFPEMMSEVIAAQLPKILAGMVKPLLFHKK
Estrogen receptor (Homo sapiens) + Estrogen receptor beta (Homo sapiens), sequence (P03372 whole entry, looked up, the tested form may be a part): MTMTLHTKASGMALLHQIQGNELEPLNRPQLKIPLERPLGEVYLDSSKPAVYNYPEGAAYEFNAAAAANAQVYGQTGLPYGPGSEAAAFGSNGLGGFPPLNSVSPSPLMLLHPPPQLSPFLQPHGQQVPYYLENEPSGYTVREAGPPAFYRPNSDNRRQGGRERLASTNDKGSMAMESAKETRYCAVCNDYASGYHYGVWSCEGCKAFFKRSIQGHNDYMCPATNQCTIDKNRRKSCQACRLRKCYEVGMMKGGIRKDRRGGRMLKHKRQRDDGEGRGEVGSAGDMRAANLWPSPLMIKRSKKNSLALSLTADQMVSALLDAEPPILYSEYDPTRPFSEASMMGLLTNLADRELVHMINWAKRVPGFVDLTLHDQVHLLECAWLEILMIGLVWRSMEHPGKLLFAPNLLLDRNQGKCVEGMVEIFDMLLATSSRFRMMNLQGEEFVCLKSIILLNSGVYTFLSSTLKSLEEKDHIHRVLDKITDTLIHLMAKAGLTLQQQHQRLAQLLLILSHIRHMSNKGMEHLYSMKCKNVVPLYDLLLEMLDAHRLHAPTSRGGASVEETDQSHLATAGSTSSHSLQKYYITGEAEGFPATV
Estrogen receptor (Homo sapiens) + Estrogen receptor beta (Homo sapiens), sequence (Q92731 whole entry, looked up, the tested form may be a part): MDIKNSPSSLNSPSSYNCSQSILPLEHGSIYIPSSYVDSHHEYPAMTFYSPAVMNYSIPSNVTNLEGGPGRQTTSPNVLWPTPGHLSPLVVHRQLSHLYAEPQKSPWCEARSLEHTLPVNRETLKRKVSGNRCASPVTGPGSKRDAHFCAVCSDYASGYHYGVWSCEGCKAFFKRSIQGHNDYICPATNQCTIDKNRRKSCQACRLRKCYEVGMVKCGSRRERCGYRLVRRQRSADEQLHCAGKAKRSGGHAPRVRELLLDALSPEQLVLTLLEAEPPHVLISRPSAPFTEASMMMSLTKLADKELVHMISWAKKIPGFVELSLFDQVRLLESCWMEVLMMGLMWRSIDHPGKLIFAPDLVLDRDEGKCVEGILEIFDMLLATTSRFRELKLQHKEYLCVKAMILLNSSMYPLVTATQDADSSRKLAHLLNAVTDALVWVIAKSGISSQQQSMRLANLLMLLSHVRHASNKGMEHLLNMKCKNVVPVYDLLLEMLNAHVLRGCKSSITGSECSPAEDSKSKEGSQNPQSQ

Regarding `O=C(O)c1cc[c]([Hg][Cl])cc1`, the result in assay [1] was inactive.
On to `C=COCCCl`, for which, in assay [2], the compound was called inactive.
With `O=CNC(N1CCN(C(NC=O)C(Cl)(Cl)Cl)CC1)C(Cl)(Cl)Cl` (stereo not drawn), in assay [3], the AC50 was 5.16 µM (active). The outcome in [4] was inactive.
For the compound `O=c1c2ccccc2c(=O)c2c1cc(Cl)c1[nH]c3c([nH]c12)c(Cl)cc1c(=O)c2ccccc2c(=O)c13`, the AC50 in assay [5] is 12.9 µM (active). Also, in assay [6], the compound was called inactive.
For the compound `Cc1ccc(OP(=O)(Oc2ccc(C)cc2)Oc2ccc(C)cc2)cc1` (tested in a mixture with another compound), the result in assay [7] was inactive.
As for `CC1(C)[C@H](C(=O)O[C@H](C#N)c2cccc(Oc3ccccc3)c2)[C@@H]1C=C(Br)Br`, the outcome in [8] and in assay [9] was inactive.
For `O=[N+]([O-])c1ccc(Cl)cc1`, the compound was classed as inactive in assay [10], in assay [11] and in assay [12].
For `c1ccc(P(c2ccccc2)c2ccccc2)cc1`, in assay [13], the AC50 is 28.5 µM (active).
With `O=C(CCl)c1ccccc1`, the call in assay [10] and in [12] was inactive.
`C[C@]12CCC(=O)C(O)=C1CC[C@@H]1[C@@H]2CC[C@]2(C)C(=O)CC[C@@H]12`: the AC50 in the assay with PGR (gene 5241) is 11.3 µM (active). Moreover, the result in assay [14], in assay [15] and in assay [16] was inactive.
With `CCC1CCC(=O)O1` (stereo not drawn), in the assay on IYD (gene 389434), the result was inactive.
With `CC(=O)c1cc2c(cc1C)C(C)(C)C(C)CC2(C)C` (stereo not drawn), the AC50 with PGR (gene 5241) was 5.67 µM (active). For the same compound, the call in [14], in [15] and in assay [16] was inactive.
On to `c1ccc(Nc2ccc3ccccc3c2)cc1`, for which the result in assay [17] was inactive.
In the case of `Cc1cc(C)c(C2=C(OC(=O)CC(C)(C)C)C3(CCCC3)OC2=O)c(C)c1`, the outcome in assay [13] was inactive.
Consider `Nc1ccc(-c2ccc(N)c(N)c2)cc1N`, for which the AC50 in [18] is 8.44 µM (active).
Take `O=C(O)CCCc1ccc(N(CCCl)CCCl)cc1`: the result in assay [17] was inactive.
Consider `CNC(=N[N+](=O)[O-])NCC1CCOC1` (stereo not drawn), for which the result in [8] and in assay [9] was inactive.
On to `CC(Cc1ccc(C(C)(C)C)cc1)CN1C[C@@H](C)O[C@@H](C)C1` (stereo partly drawn), for which the call in assay [11] was inactive.
With `CC1OC(C)OC(C)O1` (stereo not drawn), in assay [18], the outcome was inactive.
Consider `CCCCCCCCCCCCCCCC[N+](C)(C)C`, for which, in the assay with IYD (gene 389434), the concentration at half-maximal activity (AC50) was 38.7 µM (active).
